Data as given in the supplement of paper PMC7866885, “A novel bicyclic 2,4-diaminopyrimidine inhibitor of Streptococcus suis dihydrofolate reductase” (PeerJ, 2021).
± gives the standard deviation.

Key:
Streptococcus suis HE06 = assay: percent growth relative to DMSO control; higher = less growth inhibition; conditions: 10 µM; incubation time 18 h
Procedure: (§1)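 CLSI broth microdilution: 5x10^4 CFU of Streptococcus suis (strain P1/7 or HE06) incubated with 10 µM Pathogen Box compound in cation-adjusted Mueller Hinton broth, 37 °C, 5% CO2, 18 h. Growth read as OD600 and expressed as percent of the DMSO-treated control (100%); mean ± SD of three independent experiments.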

Streptococcus suis P1/7 = assay: as above; conditions: 10 µM; incubation time 18 h
Procedure: as §1

`O=C(Nc1nc(-c2ccccn2)cs1)c1cncn1-c1ccccc1` gave a percent growth (Streptococcus suis HE06) of 13.4 ± 19% and a percent growth (Streptococcus suis P1/7) of 5.15 ± 6.6%.
With `COC(=O)c1cccc2oc(-c3cccc(OC)c3NC(=O)c3cc(-c4ccccc4)on3)nc12` the percent growth (Streptococcus suis HE06) was 102 ± 25% and the percent growth (Streptococcus suis P1/7) was 66 ± 18%.
Work on `Cc1cc(NC(=O)c2ccc(Oc3ccc(Cl)cc3O)o2)no1` yielded a percent growth (Streptococcus suis HE06) of 108 ± 22% and a percent growth (Streptococcus suis P1/7) of 124 ± 65%.
`CNC(=O)C1Cc2ccccc2N1C(=O)Cc1ccc(F)cc1` (stereo not drawn) showed a percent growth (Streptococcus suis HE06) of 96.6 ± 1.8% and a percent growth (Streptococcus suis P1/7) of 94.5 ± 32%.
`Cc1nn(C)cc1C(C)Nc1nncc(-c2ccc(C(F)(F)F)cc2)n1` (stereo not drawn) gave a percent growth (Streptococcus suis HE06) of 116 ± 20% and a percent growth (Streptococcus suis P1/7) of 103 ± 32%.
With `COc1ccc(S(=O)(=O)Nc2ccc(CN3CCN(C(=O)c4cccc(C#N)c4)CC3)cc2)cc1` the percent growth (Streptococcus suis HE06) was 103 ± 16% and the percent growth (Streptococcus suis P1/7) was 118 ± 47%.
Work on `O=C(CN1CCOCC1)Nc1ccc2ncnc(Nc3ccc(OCc4cccc(F)c4)c(Cl)c3)c2c1` yielded a percent growth (Streptococcus suis HE06) of 53.5 ± 39% and a percent growth (Streptococcus suis P1/7) of 63 ± 18%.
For `CC1CCCN(C(=O)C(C)Nc2cc(Cl)ccc2N2CCOCC2)C1` (stereo not drawn), the percent growth (Streptococcus suis HE06) was 92 ± 11% and the percent growth (Streptococcus suis P1/7) was 94.4 ± 32%.
`CC(C)C(C(=O)Nc1ccc(S(=O)(=O)N(C)C)cc1)c1ccc(Cl)cc1` (stereo not drawn) was tested, and the percent growth (Streptococcus suis HE06) was 110 ± 24% and the percent growth (Streptococcus suis P1/7) was 86 ± 22%.
`Cc1nc(-c2ccccn2)nc(N(C)CCc2ccccc2)c1Cl` showed a percent growth (Streptococcus suis HE06) of 9.53 ± 8.4% and a percent growth (Streptococcus suis P1/7) of -0.0636 ± 0.11%.
`COc1ccc(-c2cc(NC(=O)c3ccc(F)cc3Cl)ccc2OC)cc1` gave a percent growth (Streptococcus suis HE06) of 89.4 ± 3.4% and a percent growth (Streptococcus suis P1/7) of 96 ± 31%.
For `CC(C)C(NC(=O)Cc1cccc2ccccc12)C(=O)Nc1cccc(C#N)c1` (stereo not drawn), the percent growth (Streptococcus suis HE06) was 84.6 ± 21% and the percent growth (Streptococcus suis P1/7) was 158 ± 100%.
Work on `O=C(COc1cccc(F)c1)Nc1nc(-c2ccccn2)cs1` yielded a percent growth (Streptococcus suis HE06) of -0.0745 ± 0.086% and a percent growth (Streptococcus suis P1/7) of 3.07 ± 5.3%.
Work on `NCC(=O)N1CCn2c(nc(-c3ccccc3)c2Nc2ccc3c(c2)OCO3)C1` yielded a percent growth (Streptococcus suis HE06) of 97.6 ± 33% and a percent growth (Streptococcus suis P1/7) of 71.3 ± 25%.
Compound `CCCNC(=O)N1CCC2(CC1)CC(=O)c1cc(C)ccc1O2` has a percent growth (Streptococcus suis HE06) of 87.9 ± 23% and a percent growth (Streptococcus suis P1/7) of 61.5 ± 9.9%.
In the case of `CCc1ccccc1-n1c(C)cn2c3c(=O)n(C(C(=O)OC)C(C)C)c(=O)n(C)c3nc12` (stereo not drawn), the percent growth (Streptococcus suis HE06) is reported as 109 ± 4.8% and the percent growth (Streptococcus suis P1/7) is reported as 101 ± 14%.
With `c1csc(-c2cnc3sc(NCC4CCOCC4)nn23)c1` the percent growth (Streptococcus suis HE06) was 109 ± 22% and the percent growth (Streptococcus suis P1/7) was 91.2 ± 16%.
Work on `OCc1ccc(-c2cncc(Nc3cccc(Cl)c3)c2)cc1` yielded a percent growth (Streptococcus suis HE06) of 88 ± 13% and a percent growth (Streptococcus suis P1/7) of 69.8 ± 33%.
In the case of `COc1ccccc1CNC(=O)c1cc(C2CC2)nc2c1cnn2C(C)C`, the percent growth (Streptococcus suis HE06) is reported as 81.6 ± 10% and the percent growth (Streptococcus suis P1/7) is reported as 83.8 ± 45%.
In the case of `Clc1cccc(C(c2ccc(CN3CCNCC3)cc2)n2ccnc2)c1` (stereo not drawn), the percent growth (Streptococcus suis HE06) is reported as 96.6 ± 38% and the percent growth (Streptococcus suis P1/7) is reported as 76.7 ± 5.8%.
With `CC[P](CC)(CC)=[Au][S][C@H]1O[C@@H](COC(C)=O)[C@H](OC(C)=O)[C@@H](OC(C)=O)[C@@H]1OC(C)=O` the percent growth (Streptococcus suis HE06) was 4.65 ± 3% and the percent growth (Streptococcus suis P1/7) was 1.51 ± 1.8%.
Compound `Nc1ccc(C(=O)Nc2ccc(-c3nc4ccccc4o3)cc2)cc1` has a percent growth (Streptococcus suis HE06) of 105 ± 4.4% and a percent growth (Streptococcus suis P1/7) of 92.6 ± 17%.
`Cc1nc(-c2cccc(NCc3ccccc3)c2)[nH]c1C` showed a percent growth (Streptococcus suis HE06) of 60.1 ± 36% and a percent growth (Streptococcus suis P1/7) of 12 ± 5.5%.
`COc1cc(C(F)(F)F)nc2ccc(C)c(N)c12` gave a percent growth (Streptococcus suis HE06) of 101 ± 4.2% and a percent growth (Streptococcus suis P1/7) of 95.8 ± 24%.
For `c1ccc(Oc2ccc(-c3cc(C4CCOCC4)[nH]n3)cc2)cc1`, the percent growth (Streptococcus suis HE06) was 59.7 ± 17% and the percent growth (Streptococcus suis P1/7) was 49.6 ± 19%.
With `FC(F)(F)c1ccc(N(c2cccnc2)C2CCN(c3ccc(C(F)(F)F)cn3)CC2)cc1` the percent growth (Streptococcus suis HE06) was 67.9 ± 13% and the percent growth (Streptococcus suis P1/7) was 61.4 ± 12%.
In the case of `Cc1cc(NC(=O)c2ccc(S(=O)(=O)N(Cc3ccccc3)C(C)C)cc2)no1`, the percent growth (Streptococcus suis HE06) is reported as 105 ± 27% and the percent growth (Streptococcus suis P1/7) is reported as 71.6 ± 30%.
`CCc1cc(=O)n(C)c(SC(C)C(=O)Nc2ccc(F)cc2)n1` (stereo not drawn) was tested, and the percent growth (Streptococcus suis HE06) was 110 ± 23% and the percent growth (Streptococcus suis P1/7) was 74.8 ± 63%.
Work on `CC1CS(=O)(=O)CCN1/N=C/c1ccc([N+](=O)[O-])o1` (stereo not drawn) yielded a percent growth (Streptococcus suis HE06) of 85.9 ± 6.6% and a percent growth (Streptococcus suis P1/7) of 85.1 ± 16%.
